The record followed here is ChEMBL document CHEMBL4513216, “Probing the Open Global Health Chemical Diversity Library for Multistage-Active Starting Points for Next-Generation Antimalarials” (ACS Infect Dis, 2020).

The structures appear in SMILES notation. Hit rate of the full screen: of about 65,000 compounds, about 2,100 (3.2%) showed an effect of 50% or more. The median lay at about -52%. The full list was thinned out, with strong results kept by preference.

For this experiment, the system named is Plasmodium falciparum. In words: Screen against P. falciparum Asexual Blood Stage (ABS), at 5uM. Format: functional, Dd2. As to conditions: tested at 5 uM.
In the case of `CC(Cn1cccn1)NCc1nc(-c2ccsc2)no1` (centres undefined), the INHIBITION is given as -40%. The same measure for `Cc1cccc(Nc2cccc(C3CCCN(Cc4ncc[nH]4)C3)n2)n1` (centres undefined): 89.4%; for `FC1(F)CCNCC12CCN(c1ccccn1)C2` (centres undefined): 58.6%. The same measure for `CCCn1nc(C)c(-c2cncn2CC2(N(C)C)CCC(C)CC2)c1C` (centres undefined): 70.3%. The same measure for `CCc1ccc(CN2CCN(C)c3ncccc3C2)o1`: -114%; for `CN1CCC2(Cc3ccccc3NC2=O)C1` (centres undefined): 8.23%. Take `Cc1cccnc1[C@H](C)Nc1nc(-c2cccnc2)nc2c1CNC2`: the INHIBITION turned out to be 78%. With `CN1CCN(Cc2cccc(C#N)c2)Cc2cccnc21`, the INHIBITION was -71%. For `CC(C)[C@H](N)C(=O)N1CCSc2ccccc2C1`, the INHIBITION was 73.7%.

In the case of `O=C(NC1CC1)[C@H]1CN(Cc2ccccc2)C[C@@H]1C(=O)c1ccccc1`, the INHIBITION was -154%. The same measure for `COc1c(Br)cc(Br)cc1CNC(C)Cn1cccn1` (centres undefined): 17.9%; for `O=C(NCc1ccccn1)[C@H]1COC[C@H]2CN(CC3CC3)C[C@H]21`: -35.7%. Regarding `O=C(NCCCN1CCCCC1)c1ccc(-n2ccc3ccccc32)s1`, the INHIBITION was 79%. The same measure for `CNC(=O)c1ccc2c(c1)C1(CCN(CCOC)CC1)C(=O)N2`: -12.8%; for `CCN(CC)c1nc(Nc2cccc(C(C)O)c2)nc2ccccc12` (centres undefined): 84.5%.

In the case of `CN(C)CCNC(=O)[C@H]1C[C@H]2CN(c3ncccn3)C[C@H]2N1C`, the INHIBITION is -64.2%. The same measure for `O=S1(=O)c2ccccc2OCC2(CCN(CCO)CC2)CN1CC1CC1`: 76.9%; for `O=C(Cc1ccccc1F)N1CCN(Cc2noc(C3CC3)n2)CC1`: -69%. Regarding `CN(C)C(=O)[C@@H]1CC[C@@H]2[C@@H](CCN2Cc2ccccn2)O1`, the INHIBITION is on record as -97.6%. For `Cc1cccc(CN2C[C@H](OCc3csc(C)n3)[C@H]3COC[C@H]32)n1`, the INHIBITION is given as -75.9%. As to `c1cc([C@H]2C[C@@H]3CCN(Cc4nccs4)C[C@H]3O2)ncn1`, the INHIBITION is -99.9%. The same measure for `CC(C)(C)C(=O)N1C[C@H](c2ccsc2)[C@H]2CN(C3CCCCC3)CC[C@H]21`: 77.3%. The same measure for `O=C1N(Cc2cccc(F)c2)CCC12CCCNC2` (centres undefined): -20.3%. The same measure for `Fc1cccc(O[C@@H]2C[C@H]3CN(Cc4ccccn4)CCN3C2)c1`: -29.8%; for `c1cncc(CN2CCN3C[C@H](Oc4cncnc4)C[C@H]3C2)c1`: -155%; for `Cc1nc(-c2ccc(F)c(F)c2)cc(C2CCNCC2)n1`: 84.1%.

As for `c1ccc(C(Cn2cnnc2)N2CCOCC2)nc1` (centres undefined), the INHIBITION was determined as -29.3%. For `COc1cc(CN(CCCN(C)C)Cc2ccccn2)cc2c1OCO2`, the INHIBITION was 80.6%. Take `COc1cccc2c(=O)n(C3CCCNC3)cnc12` (centres undefined): the INHIBITION is recorded as -35.5%.

For `CN1CCC(N2CCOC3(CCCC3)C2)C1=O` (centres undefined), the INHIBITION came to -26.7%. The same measure for `COc1cc(CNC(C)Cn2cccn2)cc2c1OCO2` (centres undefined): -32.2%; for `CN1CCC(N(Cc2ccco2)S(=O)(=O)c2cc(Br)ccc2Br)CC1`: 76.2%; for `CC(C)N1CCC2(CCCN(c3nccc(C(F)(F)F)n3)C2)CC1`: 81.9%. The same measure for `COc1cccc(CNC(C)Cn2cccn2)c1OC` (centres undefined): -22.3%; for `Cc1noc(C)c1CN1C[C@@H]2CCCO[C@@H]2[C@H](NS(C)(=O)=O)C1`: -59.8%; for `CC(C)OC(=O)N1C[C@@H]2CC[C@H]1CN(Cc1cccnc1)C2`: -128%. The same measure for `CN(C)CCNC(=O)C1Cc2nc(-c3ccccc3)sc2N1CC1CC1` (centres undefined): 89.7%. In the case of `Cc1ccc(CNCc2cccc3cccnc23)c(OC2CCOC2)c1` (centres undefined), the INHIBITION was 85.4%.

With `CN(CCCO)Cc1cc(Cl)ccc1OCC(O)CN1CCCCCC1` (centres undefined), the INHIBITION is listed as 90.7%. The same measure for `COCCN1CCN(Cc2ccncc2)c2ncccc2C1`: 6.88%. The same measure for `COc1ccc2c(c1)c(C(=O)Nc1cc(C)n(C)n1)cn2C(C)C`: 9.46%.

With `COC1CCC[C@@H]2CN(Cc3csc(C)n3)C[C@H]12` (some centres undefined), the INHIBITION worked out at 24.8%.

As to `Cc1cccc(CN2CC[C@@H]3[C@@H]2CCN3C(=O)Cc2ccsc2)n1`, the INHIBITION was -115%. The same measure for `CCc1cnc(N)nc1NC(C)c1ccc(C)c(C)c1` (centres undefined): 73.8%; for `CC(Cn1cncn1)NCc1csc2c1CCCC2` (centres undefined): -42.7%; for `COCCN1CCC2(C1)CN(c1ncccn1)C2`: -85.3%. The same measure for `CCCC1CCCN(Cc2csc(-c3ncccn3)n2)CC1` (centres undefined): 74.9%. For `O=C1NC[C@H]2CN(C3CCOCC3)CCN12`, the INHIBITION was -118%.

With `COc1cc(C)c(-c2ccc(F)c3c2OC(CN)C3)cc1C` (centres undefined), the INHIBITION worked out at 83.8%.

`CC(C)[C@@H]1CN(C(=O)C2(c3ccccc3)CCN(C)CC2)C[C@H]1N(C)C`: the INHIBITION was 83.7%. The same measure for `c1cncc(COC[C@@H]2CCC[C@]23CNCCO3)c1`: -12.9%; for `O=C(C[C@@H]1COC[C@H]2CN(Cc3ccncc3)C[C@@H]12)N1CCCC1`: -88%. The same measure for `NC(=O)C1CN(C(=O)Nc2cc(Cl)cc(Cl)c2)CCO1` (centres undefined): 84.9%.

Take `O=C(Nc1cccnc1)[C@H]1CN(C2CCCC2)C[C@H]2OCC[C@@H]12`: the INHIBITION is -39.7%. With `CC(C)N(Cc1ccccn1)Cc1nc2c(cnn2C)c(=O)[nH]1`, the INHIBITION is 74.2%. The same measure for `CC(Cc1ccccc1Br)NC(=O)CCS(C)(=O)=O` (centres undefined): -38.5%; for `Cc1ccccc1CNCC(O)c1ccc(OC(C)C)cc1` (centres undefined): 92.4%. The same measure for `Cc1noc(C)c1CN(Cc1cccnc1)C1CN2CCC1CC2` (centres undefined): -110%; for `CN1CCN(S(C)(=O)=O)Cc2cccnc21`: -87.7%. The same measure for `O=C(C1CC1)N1CC2(CCNCC2)C1`: -76.2%; for `Cc1cccc(CN2C[C@@H]3CCCO[C@@H]3[C@H](NS(C)(=O)=O)C2)n1`: -63.9%. With `CCOC(=O)N1CCCC2(CCCNC2)C1` (centres undefined), the INHIBITION is reported as -33%. Take `COc1cccc(Nc2nc(-c3ccncc3)nc3c2CNCC3)c1`: the INHIBITION is 82.2%. The same measure for `COc1ccc(CCNCc2c(C)nn(C)c2N(C)C)cc1OC`: 21.4%; for `CN1CCC(N(Cc2ccco2)S(=O)(=O)c2ccc(Br)cc2Cl)CC1`: 74.7%. `c1cncc(OC[C@@H]2CC[C@H]3[C@H](CCN3Cc3cccs3)O2)c1`: the INHIBITION is listed as -15.5%.

As for `Cc1ccc(-n2cnnn2)cc1NCC(=O)Nc1cc(F)ccc1F`, the INHIBITION came to 72.3%. The same measure for `O=C(c1cccnc1-n1cncn1)N1CCC(Nc2ccccc2)CC1`: -86.3%.

For `Cc1ccc(C2(CN3CCN(Cc4cnc(C)n4C)CC3)CC2)cc1`, the INHIBITION is recorded as 95.4%.

With `Cc1cccc2cc(CN3CCCN4CCC[C@H]4C3)c(=O)[nH]c12`, the INHIBITION turned out to be -45.3%. `NC(=O)c1cccc2nc([C@H]3CCN(Cc4ccccn4)C3)[nH]c12`: the INHIBITION was 95.1%. For the compound `O=C(N[C@@H]1CN[C@H]2CCCO[C@H]21)c1cnccn1`, the INHIBITION is -120%. The same measure for `CC1CN(Cc2ccccc2)CCCN1CCNS(C)(=O)=O` (centres undefined): 71.7%; for `CN1CC[C@H]2[C@H](C[C@@H](CN3CCCC3)N2c2nccs2)C1`: 73.7%; for `CCCN1C(=O)CC2(CCCNC2)C1=O` (centres undefined): -90.5%.

As for `CCOc1ncccc1C(=O)N1CCN(C)C2(CCN(C)CC2)C1`, the INHIBITION was 10.3%. The same measure for `Cc1nn(C)c(C)c1CN1CCNCC1`: -133.5%; for `CC(C)N1CCO[C@H]2CN(C(=O)Cc3ccsc3)C[C@H]21`: -23.1%. The same measure for `Nc1nc(N)c2c(n1)OC1(CCN(Cc3nccs3)C1)C2` (centres undefined): -96%; for `Fc1ccc(-c2nccnc2C2CCCNC2)cc1` (centres undefined): 76.6%. The same measure for `CC(Cn1cncn1)NCc1ccc2nonc2c1` (centres undefined): -92.4%; for `COCCN1CCN(c2ccc(C)nn2)Cc2cccnc21`: -2.72%. Turning to `Cn1cc(CN2CC[C@H]3CO[C@H](CNc4ncccn4)[C@H]3C2)cn1`, the INHIBITION is reported as -108%.

In the case of `Cc1cc(NC2CC3(CCN(Cc4ncccc4F)C3)C2)ncn1` (centres undefined), the INHIBITION is recorded as -37.1%. With `COc1cc(CNCC(O)c2ccc(F)c(F)c2)cc2c1OCO2` (centres undefined), the INHIBITION is 78.2%. On to `CCN1CCN(c2ccc(F)cc2C(C)NCc2ccnn2C)CC1` (centres undefined), for which the INHIBITION worked out at 76.3%. The same measure for `Cc1noc(C)c1CN1C(=O)[C@@H]2CC[C@H]1CN(Cc1cscn1)C2`: -41.1%. The same measure for `Brc1ccc(C2(CNCc3cc[nH]c3)CCOCC2)cc1`: 74.5%; for `c1cnc(NC[C@H]2OC[C@@H]3CCN(Cc4nccs4)C[C@@H]32)nc1`: -52.4%; for `Clc1cccc2c3c([nH]c12)CCN(Cc1cc2n(n1)CCCNC2)C3`: 89.7%. The same measure for `Cc1ccc(CN2C[C@@H](OCc3ccccn3)[C@H]3COC[C@H]32)o1`: -72.9%.

`Cc1noc(C)c1CN1CC2(CCCCN2C)CC1=O` (centres undefined): the INHIBITION was determined as -15.4%. With `CC(C)NC(=O)[C@H]1C[C@@H]2[C@@H](C1)OCCN2Cc1ccncc1`, the INHIBITION is on record as -82%.

Take `c1cncc(OC[C@@H]2CCC[C@@]23CNCCO3)c1`: the INHIBITION was 67%. Regarding `O=C(N[C@@H]1CN[C@H]2CCCO[C@H]21)c1cccnc1`, the INHIBITION is on record as -128%. The same measure for `CS(=O)(=O)NCC1CCCN(Cc2ccccc2F)C1` (centres undefined): 89.2%; for `Cc1nc(C)c(CC(=O)N2CCCN(CC3CC3)C(C(C)C)C2)c(=O)[nH]1` (centres undefined): -23.8%; for `CN(C)[C@@H]1CCN(C(=O)Cc2ccc(F)cc2)[C@H]1Cc1cnn(C)c1`: -2.98%. The same measure for `O=S(=O)(NC[C@H]1C[C@@H]2CCN1C[C@@H]2CN1CCOCC1)c1ccccc1`: -71.9%. The same measure for `c1cncc(-c2ccc3c(c2)C2(CCNCC2)CC3)c1`: 71.1%; for `COc1ccc(C(=O)C2CCCN(Cc3ccccc3O)C2)c(OC)c1` (centres undefined): -55.9%.

In the case of `Cc1nc(C2(NCC(=O)NC(=O)Nc3ccccc3)CCCCC2)no1`, the INHIBITION is given as -126%. The same measure for `Cc1noc(C)c1CN1CCCC2(CCN(C(=O)NC3CC3)C2)C1` (centres undefined): -183%; for `c1ccc(Cn2cccn2)c(CN2CCC3(CCCNC3)C2)c1` (centres undefined): 85%.
